Outcome and AC50 data for 31 compounds are collected here from PubChem BioAssay (EPA / NIEHS).

Common to all, as to conditions: mRNA level, 48 h; actives raise or lower the signal
Read-out in test [1]: Tumor necrosis factor receptor superfamily member 6 (Homo sapiens) (UniProt P25445)
Description: LTEA_HepaRG_FAS: Life Technologies and Expression Analysis (LTEA) Assay for Fas cell surface death receptor (FAS) using HepaRG (AID 2283447). In short, it runs like this:
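Differentiated HepaRG cells in serum-free induction medium were exposed 48 h to 8 half-log concentrations up to 100 uM in 0.5% DMSO, in duplicate. FAS mRNA was measured by qRT-PCR normalised to ACTB, GAPDH and POLR2A; bidirectional fit versus DMSO.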

Read-out in test [2]: Fatty acid synthase (Homo sapiens) (UniProt P49327)
The test is described as follows: LTEA_HepaRG_FASN: Life Technologies and Expression Analysis (LTEA) Assay for Fatty Acid Synthase (FASN) using HepaRG (AID 2283448). The gist of the method:
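FASN transcript measured by TaqMan qRT-PCR, normalised to three housekeeping genes, after 48 h chemical exposure of HepaRG cells. Eight-point half-log series from 100 uM in 0.5% DMSO, duplicates; gain or loss fitted against vehicle.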

Read-out in test [3]: Cyclin Dependent Kinase Inhibitor 1A (CDKN1A), CDKN1A (gene 1026)
The test is described as follows: LTEA_HepaRG_CDKN1A: Life Technologies and Expression Analysis (LTEA) Assay for Cyclin Dependent Kinase Inhibitor 1A (CDKN1A) using HepaRG (AID 2283450). In short, it runs like this:
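Differentiated HepaRG cells in serum-free induction medium, exposed 48 h in duplicate to eight half-log concentrations up to 100 uM in 0.5% DMSO. mRNA measured by TaqMan qRT-PCR, normalized to ACTB, GAPDH, POLR2A; bidirectional fit versus DMSO.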

Read-out in test [4]: Cyclin D1 (CCND1), CCND1 (gene 595)
The test is described as follows: LTEA_HepaRG_CCND1: Life Technologies and Expression Analysis (LTEA) Assay for Cyclin D1 (CCND1) using HepaRG (AID 2283451).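 On AC50: TaqMan qRT-PCR transcript level normalised to ACTB GAPDH and POLR2A housekeeping genes.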 The gist of the method:
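Differentiated HepaRG cells exposed 48 h in serum-free induction medium to eight half-log concentrations from 100 uM top, 0.5% DMSO, duplicates. CCND1 mRNA measured by Fluidigm TaqMan qRT-PCR, normalised to ACTB, GAPDH, POLR2A; bidirectional fit.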

Read-out in test [5]: catalase (CAT), CAT (gene 847)
Description: LTEA_HepaRG_CAT: Life Technologies and Expression Analysis (LTEA) Assay for catalase (CAT) using HepaRG (AID 2283452).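 On AC50: TaqMan qRT-PCR signal normalized to ACTB GAPDH and POLR2A housekeeping genes.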 The gist of the method: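 HepaRG cells in serum-free induction medium, 0.5% DMSO vehicle, exposed 48 h in duplicate over 8 half-log concentrations from 100 uM. CAT mRNA measured by qRT-PCR, normalized to ACTB, GAPDH, POLR2A; bidirectional fit versus DMSO.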

Read-out in test [6]: flavin-containing dimethylaniline monooxygenases 3 (FMO3), FMO3 (gene 2328)
The test is described as follows: LTEA_HepaRG_FMO3: Life Technologies and Expression Analysis (LTEA) Assay for flavin-containing dimethylaniline monooxygenases 3 (FMO3) using HepaRG (AID 2283453).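 On AC50: FMO3 transcript by TaqMan qRT-PCR normalized to ACTB GAPDH and POLR2A.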 The gist of the method: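 FMO3 transcript quantified by TaqMan qRT-PCR against three housekeeping genes after 48 h chemical exposure of HepaRG cells. Eight-point half-log series, top 100 uM, 0.5% DMSO vehicle; phenobarbital 1mM induction control; up- or down-regulation fitted.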

Read-out in test [7]: Cytochrome P450 (CYP1A1), CYP1A1 (gene 1543)
The test is described as follows: LTEA_HepaRG_CYP1A1: Life Technologies and Expression Analysis (LTEA) Assay for Cytochrome P450 (CYP1A1) using HepaRG (AID 2283454). In short, it runs like this:
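Differentiated human HepaRG cells, after 48 h plating, exposed in duplicate for 48 h in serum-free induction medium to 8 half-log concentrations up to 100 uM in 0.5% DMSO. CYP1A1 mRNA by qRT-PCR, normalized to ACTB/GAPDH/POLR2A; bidirectional fit versus DMSO.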

Read-out in test [8]: CFLAR gene, CFLAR (gene 8837)
Description: LTEA_HepaRG_CFLAR: Life Technologies and Expression Analysis (LTEA) Assay for CFLAR gene using HepaRG (AID 2283455). In short, it runs like this:
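qRT-PCR read-out (Fluidigm/TaqMan) of CFLAR mRNA, normalized to three housekeeping genes, in differentiated human HepaRG cells after 48 h chemical exposure; 8-point half-log series from 100 uM in 0.5% DMSO; bidirectional curve fitting versus DMSO.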

Read-out in test [9]: Forkhead box O1 (FOXO1), FOXO1 (gene 2308)
The test is described as follows: LTEA_HepaRG_FOXO1: Life Technologies and Expression Analysis (LTEA) Assay for Forkhead box O1 (FOXO1) using HepaRG (AID 2283456). The gist of the method: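 HepaRG, 48 h exposure, 8-pt half-log series from 100 uM in 0.5% DMSO, duplicates; Fluidigm qRT-PCR mRNA, housekeeping-normalised; bidirectional fit vs DMSO baseline.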

Read-out in test [10]: Cyclin D2 (CCND2), CCND2 (gene 894)
The test is described as follows: LTEA_HepaRG_CCND2: Life Technologies and Expression Analysis (LTEA) Assay for Cyclin D2 (CCND2) using HepaRG (AID 2283449).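 Further: CCND2 transcript measured by TaqMan qRT-PCR and normalised to three housekeeping genes.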 The gist of the method: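 HepaRG, 48 h dosing, 8-pt half-log curve from 100 uM, 0.5% DMSO; duplicate wells. Readout: CCND2 transcript by microfluidic qRT-PCR, housekeeping-normalised; bidirectional fit vs DMSO baseline.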

Calls of active or inactive are those of the source. How the source made its calls: active means hit-call score of the fitted dose curve at least 0.9, where 1 is the maximum; inactive means score below 0.9.

Fatty acid synthase (Homo sapiens), sequence (P49327 whole entry, looked up): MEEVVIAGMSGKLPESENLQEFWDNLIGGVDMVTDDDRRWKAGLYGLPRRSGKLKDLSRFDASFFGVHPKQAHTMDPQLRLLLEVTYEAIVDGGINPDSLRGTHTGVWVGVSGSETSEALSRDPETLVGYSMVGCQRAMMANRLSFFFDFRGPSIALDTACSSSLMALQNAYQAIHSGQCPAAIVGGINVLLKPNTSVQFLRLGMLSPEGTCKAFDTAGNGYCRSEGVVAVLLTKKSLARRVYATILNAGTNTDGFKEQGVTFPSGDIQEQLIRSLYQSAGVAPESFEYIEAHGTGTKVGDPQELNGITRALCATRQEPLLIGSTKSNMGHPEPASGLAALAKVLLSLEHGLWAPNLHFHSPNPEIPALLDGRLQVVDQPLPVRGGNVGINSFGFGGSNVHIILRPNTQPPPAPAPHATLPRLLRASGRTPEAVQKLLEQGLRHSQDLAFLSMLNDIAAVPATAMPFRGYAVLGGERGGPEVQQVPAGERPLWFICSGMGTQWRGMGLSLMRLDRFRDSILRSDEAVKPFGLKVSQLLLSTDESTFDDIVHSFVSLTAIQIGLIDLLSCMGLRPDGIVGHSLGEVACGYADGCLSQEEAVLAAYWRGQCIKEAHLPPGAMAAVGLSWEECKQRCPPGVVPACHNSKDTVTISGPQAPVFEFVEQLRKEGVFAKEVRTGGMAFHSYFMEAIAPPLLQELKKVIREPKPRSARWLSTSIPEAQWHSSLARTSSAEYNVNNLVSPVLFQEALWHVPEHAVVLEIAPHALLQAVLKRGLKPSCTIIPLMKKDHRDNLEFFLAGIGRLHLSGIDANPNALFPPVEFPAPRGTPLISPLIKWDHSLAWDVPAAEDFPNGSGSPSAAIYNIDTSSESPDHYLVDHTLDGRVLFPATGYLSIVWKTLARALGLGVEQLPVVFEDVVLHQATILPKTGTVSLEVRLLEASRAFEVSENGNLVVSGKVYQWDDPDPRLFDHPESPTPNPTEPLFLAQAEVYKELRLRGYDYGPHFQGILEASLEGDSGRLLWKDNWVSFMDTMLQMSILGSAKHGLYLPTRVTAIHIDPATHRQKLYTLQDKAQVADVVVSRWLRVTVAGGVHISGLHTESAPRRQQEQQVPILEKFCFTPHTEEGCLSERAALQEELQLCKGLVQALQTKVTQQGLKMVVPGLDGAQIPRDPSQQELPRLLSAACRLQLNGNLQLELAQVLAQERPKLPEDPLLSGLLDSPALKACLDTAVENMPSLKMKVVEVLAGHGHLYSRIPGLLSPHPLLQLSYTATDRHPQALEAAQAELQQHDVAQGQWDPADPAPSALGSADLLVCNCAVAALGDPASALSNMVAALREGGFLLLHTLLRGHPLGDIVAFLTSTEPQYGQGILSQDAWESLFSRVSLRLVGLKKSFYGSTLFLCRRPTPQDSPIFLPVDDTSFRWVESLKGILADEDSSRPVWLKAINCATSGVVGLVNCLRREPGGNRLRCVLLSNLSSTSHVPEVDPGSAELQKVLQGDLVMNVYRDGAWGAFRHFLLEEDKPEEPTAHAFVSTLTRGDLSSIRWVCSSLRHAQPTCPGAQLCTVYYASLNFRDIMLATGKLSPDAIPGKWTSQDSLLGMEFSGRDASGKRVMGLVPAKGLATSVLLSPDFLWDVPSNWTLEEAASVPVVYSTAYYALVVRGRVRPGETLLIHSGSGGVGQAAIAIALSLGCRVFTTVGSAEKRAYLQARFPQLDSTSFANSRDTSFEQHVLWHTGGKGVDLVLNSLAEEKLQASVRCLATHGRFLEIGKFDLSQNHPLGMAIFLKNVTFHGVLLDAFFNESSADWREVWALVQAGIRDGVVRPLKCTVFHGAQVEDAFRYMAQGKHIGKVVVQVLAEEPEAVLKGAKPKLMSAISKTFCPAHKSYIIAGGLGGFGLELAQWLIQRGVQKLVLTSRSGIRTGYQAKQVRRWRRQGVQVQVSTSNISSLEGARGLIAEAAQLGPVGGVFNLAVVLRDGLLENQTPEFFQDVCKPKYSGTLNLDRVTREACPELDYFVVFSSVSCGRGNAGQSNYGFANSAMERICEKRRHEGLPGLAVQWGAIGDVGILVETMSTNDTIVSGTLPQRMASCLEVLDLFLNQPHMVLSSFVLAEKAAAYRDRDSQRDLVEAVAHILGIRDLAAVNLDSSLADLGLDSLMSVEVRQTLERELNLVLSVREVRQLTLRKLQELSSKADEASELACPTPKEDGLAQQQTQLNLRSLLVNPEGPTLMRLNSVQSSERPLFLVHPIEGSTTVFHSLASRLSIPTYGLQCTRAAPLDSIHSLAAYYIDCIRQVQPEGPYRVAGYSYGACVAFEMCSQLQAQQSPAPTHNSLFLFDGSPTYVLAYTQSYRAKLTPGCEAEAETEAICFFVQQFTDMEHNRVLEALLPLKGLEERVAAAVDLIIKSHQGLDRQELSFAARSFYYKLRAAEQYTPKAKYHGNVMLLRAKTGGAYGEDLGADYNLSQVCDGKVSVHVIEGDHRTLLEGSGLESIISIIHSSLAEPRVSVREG

For orientation: AC50 means the concentration at which the activity in the assay is half-maximal. With `CC(C)NCC(O)c1ccc(O)c(O)c1` (stereo unspecified), the result in [1] and in test [9] was inactive. Besides, the AC50 in [2] was 0.219 µM (active); in test [3] it was 0.148 µM (active); in test [4] it was 0.141 µM (active); in test [5], 0.2 µM (active); in [6], 0.451 µM (active); in [7], 0.147 µM (active). The AC50 in test [8] is 0.238 µM (active).
On to `CCCCC(CC)CO` (stereo unspecified), for which the result in test [2], in [3], in test [4], in [5], in [6] and in [8] was inactive. The result in test [9] was inactive. Moreover, the AC50 was 59.8 µM (active) in test [10] and 39.1 µM (active) in test [7].
In the case of `CC(C)c1cccc(C(C)C)c1NC(=O)NS(=O)(=O)c1cc(C(C)(C)O)co1`, the compound was called inactive in [2], in test [3], in test [4], in test [5], in test [6] and in test [8]. Also, the result in [9] was inactive.
As to `CCCC[C@H]1CN(CC2CCOCC2)C(=O)OC12CCN(C1(C)CCN(C(=O)c3c(C)ncnc3C)CC1)CC2`, the compound was classed as inactive in test [2], in test [3], in test [4], in test [6], in [7] and in [8]. Further, the outcome in [9] was inactive.
Turning to `O=C1CCCCC1`, the result in test [2], in test [3], in test [4], in [6], in test [8] and in test [9] was inactive.
In the case of `O=NO`, the call in test [2], in test [3], in [4], in [5], in test [6] and in [7] was inactive. The result in test [8] and in [9] was inactive.
In the case of `CC(C)OC(=O)C(C)(C)Oc1ccc(C(=O)c2ccc(Cl)cc2)cc1`, the compound was called inactive in [10], in test [3], in [4], in test [5], in test [6] and in test [8]. For the same compound, the outcome in [9] was inactive. Also, the AC50 in test [7] is 50 µM (active).
Take `COC(=O)CCCC(=O)OC`: the compound was classed as inactive in test [2], in test [3], in test [4], in test [5], in test [6] and in [8]. In addition, the outcome in test [9] was inactive.
Consider `CN(C)C(=O)NC1(c2ccccc2)CCN(CC[C@@]2(c3ccc(F)c(F)c3)CN(C(=O)c3ccccc3)CCO2)CC1`, for which the AC50 in test [2] was 29.5 µM (active); in [6], 57 µM (active). The compound was classed as inactive in [3], in test [4], in [5], in [8] and in test [9].
For `C/C=C/C=C/C(=O)O`, the compound was called inactive in test [2], in test [3], in test [4], in test [5], in test [6] and in [8]. The result in [9] was inactive. Also, the AC50 in [7] was 76.6 µM (active).
As to `C=CCCCCCCCCCCCC`, the compound was called inactive in [2], in [3], in test [4], in test [6], in test [7] and in test [8]. Also, in [9], the outcome was inactive.
Take `OCC(CO)n1cnc(-c2ccc(F)cc2)c1-c1ccnc(Oc2ccccc2)n1`: the outcome in [2], in test [3], in test [5], in test [6], in [8] and in test [9] was inactive. Moreover, the AC50 in test [4] is 20.1 µM (active); in test [7], 50 µM (active).
Consider `O=C1O[C@H]([C@H](O)CO)C(O)=C1O`, for which the call in test [2], in test [10], in test [3], in test [4], in test [6] and in test [8] was inactive. The call in test [9] was inactive. For the same compound, the AC50 in test [7] was 64.4 µM (active).
Consider `CC(C)(C)c1ccccc1`, for which the result in test [2], in test [3], in test [4], in test [6], in [8] and in test [9] was inactive.
`O=C(NS(=O)(=O)/C=C/c1cccs1)c1ccc(F)cc1Br`: the call in test [2], in test [3], in [4], in [5], in [6] and in test [8] was inactive. Moreover, the result in test [9] was inactive.
For the compound `CN(C)CCCN(C)CCCN(C)C`, the compound was called inactive in test [2], in test [3], in test [4], in test [5], in test [6] and in test [7]. Moreover, the compound was classed as inactive in test [8] and in [9].
Regarding `NC=O`, the result in test [2], in test [3], in [4], in test [6], in [8] and in [9] was inactive.
Regarding `CCCCCCCCCCCCCCOS(=O)(=O)O`, the compound was called inactive in test [2], in test [10], in [3], in test [4], in test [5] and in test [6]. Besides, the result in [8] and in [9] was inactive.
As to `CCc1cc(C2=C(C(=O)O)N(c3ccccc3C(F)(F)F)S(=O)(=O)c3ccccc32)cc2c1OCO2`, the compound was classed as inactive in [2], in [10], in [3], in test [4], in test [8] and in test [9]. Also, in test [6], the AC50 is 78.8 µM (active).
For `COc1ccc(OC(F)(F)F)cc1CN[C@H]1CCCN[C@H]1c1ccccc1`, the AC50 in test [2] was 83.9 µM (active); in [3], 89.6 µM (active); in test [4], 87.1 µM (active); in [5] it was 71.6 µM (active); in [6], 72.7 µM (active); in test [7], 12.6 µM (active). For the same compound, the values for the AC50 in test [8] and in test [9] were 84.1 µM (active) and 93.8 µM (active), respectively. For the same compound, in [10], the result was inactive.
Regarding `O=[Si]=O`, the call in [2], in test [3], in test [4], in test [5], in test [6] and in test [8] was inactive. In test [9], the call was inactive. Besides, the AC50 in test [7] was 76.6 µM (active).
For the compound `CC(C)c1cccc(C(C)C)c1`, the compound was called inactive in test [2], in [3], in test [4], in [6], in [8] and in test [9].
Turning to `CCCCOC(=O)CCCCC(=O)OCCCC`, the compound was called inactive in test [2], in [3], in test [4], in [5], in test [6] and in test [8]. The compound was called inactive in test [9]. In addition, in test [7], the AC50 was 50 µM (active).
On to `Cc1cn([C@H]2C=C[C@@H](CO)O2)c(=O)[nH]c1=O`, for which the compound was classed as inactive in test [3], in test [4], in test [6], in [8] and in test [9]. Further, in test [7], the concentration at half-maximal activity (AC50) was 69.4 µM (active).
Turning to `NC1CCCCC1`, the compound was called inactive in [2], in test [3], in test [4], in test [5], in test [6] and in test [8]. Further, the result in test [9] was inactive.
As for `CCCCCCC(CCCCCCCCCCC(=O)OCC(COC(C)=O)OC(C)=O)OC(C)=O` (stereo unspecified), the compound was called inactive in test [2], in test [3], in test [4], in [5], in [6] and in test [8]. Further, in test [9], the outcome was inactive.
With `CCCCC(CC)COC(=O)CCCCCCCC(=O)OCC(CC)CCCC` (stereo unspecified), the call in [2], in test [10], in [3], in test [4], in test [6] and in test [8] was inactive. Also, the compound was called inactive in test [9].
As for `C=CCc1ccc(OC)c(OC)c1`, the compound was called inactive in [2], in test [10], in [3], in test [4], in [5] and in [6]. Besides, the call in [8] and in test [9] was inactive.
Turning to `CCc1nc(N)nc(N)c1-c1ccc(Cl)cc1`, the call in [2], in [10], in test [4], in test [7], in test [8] and in test [9] was inactive. Also, the values for the AC50 in [3] and in test [6] were 70.2 µM (active) and 69.4 µM (active), respectively.
Regarding `CCCC(=O)O`, the outcome in [2], in [3], in [4], in test [5], in [6] and in test [7] was inactive. Also, the outcome in test [8] and in [9] was inactive.
For `C/C=C/c1ccc(OC)cc1`, the result in [2], in test [3], in test [4], in [5], in [6] and in test [8] was inactive. In [9], the call was inactive. Besides, the AC50 in [7] is 50 µM (active).
